Source: PubChem BioAssay (several laboratories)
DAX1 StAR inh: DAX1 (NR0B1) inhibition, primary screen. 370,000 tested, 1.1% active. AID 652010. inhibition, % at 6.8 µM. HEK293T StAR-luciferase reporter, SF-1/DAX-1 repression relief;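 active = inhibition above the mean over all tested compounds plus 3 SD, cut at about 3.6% in these data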;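 also: 0% = DAX-1 cells with DMSO and 100% = cells lacking DAX-1 with DMSO; higher inhibition means more luminescence from relief of DAX-1 repression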
hgDAF-12 ag: agonists of H. glycines DAF-12 nuclear receptor. HEK293 GAL4-hgDAF12 UAS-luciferase reporter, agonist luminescence; normalized to butyrate control. activation, % at 6.8 µM. 370,000 tested, 1.8% active. AID 687014;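 active = activation above a cutoff set at the mean of all screened compounds plus 3 SD, cut at about 10% in these data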;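 also: 0% = DMSO wells and 100% = sodium butyrate wells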
esBAF inh: blocks esBAF chromatin remodeling in mouse ES cells. 350,000 tested, 2% active. AID 602393. Bmi1-luciferase knock-in reporter, 24 h; 100% = twice the neutral-well signal. reporter increase, % at 12.5 µM; in the data active = activation above about 40%;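 also: 0% = median of the plate's neutral control wells and 100% = double that signal; a rise in the Bmi1 reporter signal indicates esBAF inhibition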
ssDAF-12 act: S. stercoralis DAF-12 activation, primary screen. activation, % at 6.8 µM. HEK293 ssDAF-12/GRIP1 lit1-tk-luc reporter, luminescence; % of 3 µM dafachronic acid response. 370,000 tested, 1% active;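 active = activation above the mean over all tested compounds plus 3 SD, cut at about 0.9% in these data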;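 also: 0% = DMSO-only wells and 100% = 3 µM delta7-dafachronic acid wells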
Wnt act: activators of Wnt/beta-catenin signaling. Wnt/beta-catenin reporter cell assay, activator, plate reader. activation, % at 9.35 µM. 300,000 tested, 1.2% active. AID 743398; in the data active = activation above about 30%, passing the limit was not always enough;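 also: 0% = neutral control wells and 100% = positive control wells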
hcDAF12 agonist: H. contortus DAF-12 activation, primary screen | HEK293 hcDAF-12 lit1-tk-luc reporter, luminescence; 0% DMSO, 100% Δ7-dafachronic acid | activation, % at 6.8 µM | 370,000 tested, 1.4% active;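 active = activation above the mean of all tested compounds plus 3 SD, cut at about 5.5% in these data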;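 also: 100% = response to 3 µM Δ7-dafachronic acid high control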
Numbers without * were called inactive; u = inconclusive; x = no result shown; ! = a repeat was not active. Sampled rows, rich in hits. Any-hit rate of the full collection: about 4.2%.

SMILES	DAX1 StAR inh	hgDAF-12 ag	esBAF inh	ssDAF-12 act	Wnt act	hcDAF12 agonist
c1ccc2c(c1)NC1(CCCCCC1)n1c-2nc2ccccc21	2	10	46*	-1	x	3
O=C(Nc1ccc(N2CCN(C(=O)c3ccccc3)CC2)cc1)c1cccnc1	0	3	-2	-1	-2	-2
C=CCN(CC=C)CCOc1ccc(C)cc1[N+](=O)[O-]	1	7	53*	0	26	3
Cc1ccc(C(=O)Nc2cccc(-c3ccc(N4CCOCC4)nn3)c2)cc1C	2	6	x	0	29	1
COc1ccc(S(=O)(=O)Nc2cccc(-c3ccc(N4CCCCCC4)nn3)c2)cc1OC	0	4	19	-1	1	-2
Cc1cc(-c2csc(NC(=O)C3=COCCO3)n2)c(C)n1C	2	2	-4	0	-2	1
Fc1ccccc1NC(=S)NCCc1ccccc1	0	5	49*	0	-1	1
O=C1C2C3C=CC(C3=C3CCCCC3)C2C(=O)N1c1ccccc1 (configuration not stated)	0	0	-4	-1	5	-1
CCC(CO)Nc1ncnc2c1cnn2-c1ccc(Cl)cc1 (configuration not stated)	4.0*	2	-18	-1	17	4
C[C@@H]1CCCCO[C@@H](CN(C)C(=O)c2ccncc2)[C@@H](C)CN([C@H](C)CO)C(=O)c2cc(NC(=O)Cc3ccccc3)ccc2O1	-1	11*	3	-1	-1	0
Cc1c(C(=O)OCC(=O)N2C(C)CCCC2C)oc2ccccc12 (configuration not stated)	2	6	76*	-1	19	1
Cc1c(C(=O)NNC(=O)c2ccccc2O)oc2ccc(Br)cc12	0	2	31	0	2	2
Cc1ccc(CNC(=O)C2CCC(=O)N(CCc3ccc(Cl)cc3)C2)s1 (configuration not stated)	-1	2	-3	1.1*	-4	-1
CCc1ccc(C2c3[nH]c4ccccc4c3CCN2C(=O)c2ccc(=O)n(C)n2)cc1 (configuration not stated)	0	2	-11	0	-18	1
COc1cccc(CNC(=O)C[C@@H]2C=C[C@@H](NC(=O)C3CCOCC3)[C@H](CO)O2)c1	x	x	5	x	x	x
C/C(=N\OCC(=O)OCC(=O)NCc1ccccc1)c1ccc2c(c1)OCO2	3.9*	-3	-1	-1	-5	1
Cc1sc(N)nc1-c1ccc2c(c1)OCCO2	1	2	14	-1	3	1
COc1cccc(C(=O)NCc2ccc3c(c2)OCO3)c1OC	0	-2	17	-1	0	-2
C[C@@H]1CN([C@H](C)CO)C(=O)c2cc(C#Cc3ccccc3)cnc2O[C@H]1CN(C)C(=O)CN(C)C	x	x	1	x	x	x
Fc1cc(F)c2nc(Nc3nc4cc5c(cc4s3)OCO5)sc2c1	1	1	x	0	x	0
NS(=O)(=O)c1ccc(NC(=O)c2cccc3ccccc23)cc1	0	1	2	-2	2	0
CC1(C)CC(=O)c2sc(NC(=O)c3cccs3)nc2C1	4	8	x	1	x	5
COCCN=C1S/C(=C\c2cc(C)n(-c3ccc(F)cc3F)c2C)C(=O)N1C	x	4	x	0	x	5.7*
O=C(O)c1ccc(NCc2cccnc2)cc1	0	1	97*	0	46*	0
O=C1Nc2ccccc2C12Nc1ccccc1-c1nc3ccccc3n12 (configuration not stated)	-1	0	3	-1	-2	-2
SMILES	DAX1 StAR inh	hgDAF-12 ag	esBAF inh	ssDAF-12 act	Wnt act	hcDAF12 agonist
Clc1cccc(-c2cc3nc4c(c(N5CCN(c6cnccn6)CC5)n3n2)CCCC4)c1	0	-1	47*	-1	3	0
N#Cc1cccc(NC(=O)c2cc(C3CCCCN3S(=O)(=O)c3cccc4cccnc34)on2)c1 (configuration not stated)	-2	-2	52*	-2	-3	-4
COCC#Cc1ccc2c(c1)O[C@H](CN(C)C)[C@H](C)CN([C@H](C)CO)S2(=O)=O	x	x	3	x	x	x
COc1ccc(-c2cc(C(=O)NCc3cccs3)no2)cc1	1	9	42*	-1	u	4
O=S(=O)(Cc1nc2ccccc2s1)c1ccccc1	3	11*	57*	0	5	4
COc1cc(/C=N/NC(=S)NC2CC3CCC2C3)ccc1O (configuration not stated)	0	8	27	-2	17	0
O=C(Nc1cnn(Cc2ccc(F)cc2)c1)c1cnccn1	0	1	42*	-1	x	0
C[C@H](CO)N1C[C@H](C)[C@H](CN(C)C(=O)Nc2ccc3c(c2)OCO3)OCCCC[C@H](C)Oc2ccc(NC(=O)c3ccccc3)cc2C1=O	x	x	36	x	x	x
CCOC(=O)CN1C(=O)S/C(=C/c2cc(C)n(C)c2C)C1=O	2	6	47*	-1	40*	3
COc1ccc2nc(N=NC3=C(O)CC(C)(C)CC3=O)sc2c1	-2	-3	x	-1	-1	0
Cc1ccc(-c2nc(NCc3ccco3)n(C(=O)c3ccco3)n2)cc1	2	9	60*	-2	15	-1
CCCCOC(=O)Nc1ccc2c(C)cc(=O)oc2c1	3	10	68*	0	59*	3
COc1cc(Cl)ccc1OCc1cc(C(=O)N(C)C2CCOC2)no1 (configuration not stated)	1	6	55*	-1	1	3
Cc1noc(C)c1S(=O)(=O)Nc1cccc2c1O[C@@H](CN(C)C(=O)NC(C)C)[C@@H](C)CN([C@@H](C)CO)C2=O	x	x	-1	x	x	x
C/C=C/c1ccc2c(c1)O[C@@H](CN(C)C(=O)CN(C)C)[C@H](C)CN([C@H](C)CO)S2(=O)=O	x	x	-2	x	x	x
COc1cccc(C=NNC(=S)NC2CC3CCC2C3)c1O (configuration not stated)	4	7	x	0	37*	4
C(=C\c1ccccc1)/CNCC1CCCO1 (configuration not stated)	0	7	0	1.6*	0	3
COc1ccc(NC(=O)C2C(=O)N(CCO)C3(C)CC2c2ccccc2O3)cc1 (configuration not stated)	1	0	26*!	-1	5	0
Cc1cnc(NC(=O)COc2ccccc2)s1	2	12*	22	0	58*	1
O=C(NCCOc1ccccc1F)c1cc(F)c(F)cc1Cl	3.7*	13*	x	1.2*	22	5
Cc1ccc(S(=O)(=O)/N=C(/NC(=S)Nc2cccc(C)c2)c2ccccc2)cc1	1	7	x	1	x	4
CC(C)(C)C(=O)c1sc(Nc2ccccc2)nc1N	1	9	57*	0	0	1
COc1ccc(NC(=O)c2cc(-c3ccco3)on2)cc1	0	-1	x	0	42*	1
Cc1ccc(S(=O)(=O)N(C)C[C@H]2OCCCC[C@H](C)Oc3ccc(NC(=O)c4ccccc4)cc3C(=O)N([C@@H](C)CO)C[C@H]2C)cc1	x	x	4	x	x	x
